Active and inactive are the calls of the source.

Assay [1] in a line: compound effects on lung adenocarcinoma cell viability – A549, calcein-AM fluorescence, 48 h, basal, profiling panel (AID 1162). Particulars: higher = more signal.
A short description of assay [2]: compound effects on differentiated 3T3-L1 adipocyte viability – cell-based, 3T3-L1 adipocytes, calcein-AM fluorescence, 48 h, basal, profiling panel (AID 1163). Particulars: 3T3-L1 adipocytes viability, higher = more signal.
The nature of assay [3]: compound effects on hepatocellular carcinoma cell viability – HepG2, calcein-AM fluorescence, 48 h, basal, profiling panel (AID 1164). Particulars: higher = more signal.
The nature of assay [4]: compound effects on multiple myeloma cell viability – MM1S, calcein-AM fluorescence, 48 h, basal, profiling panel (AID 1165).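 Also: viability of MM1S multiple myeloma cells under basal unstimulated conditions.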 Particulars: higher = more signal.
Assay [5] can be described thus: calcein-AM signal in unstimulated myeloma cells – cell-based, calcein-AM fluorescence, 48 h, PK04 Diversity Set, profiling panel (AID 1166).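 Also: cells grown under basal conditions without added stimulus.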 Particulars: RPMI8226 myeloma viability, higher = more signal.
Assay [6] can be described thus: JC-1 mitochondrial signal, unstimulated HepG2 cells – cell-based, JC-1 fluorescence, 24 h, 100 nL compound, profiling panel (AID 1167). Conditions: HepG2 mitochondrial potential, higher = more signal.
The nature of assay [7]: JC-1 mitochondrial signal, unstimulated adipocytes – cell-based, JC-1 fluorescence, 3T3-L1 adipocytes, 24 h, 100 nL compound, profiling panel (AID 1168). Conditions: JC-1 mitochondrial fluorescence, higher = more signal, called active from +8 up or from −8 down.
A short description of assay [8]: JC-1 mitochondrial signal, unstimulated myeloma cells – cell-based, JC-1 fluorescence, RPMI8226, 24 h, 100 nL compound, profiling panel (AID 1169). Particulars: JC-1 mitochondrial potential fluorescence, higher = more signal.
Assay [9] is described as follows: JC-1 mitochondrial signal, unstimulated MM1S myeloma – cell-based, JC-1 fluorescence, 24 h, 100 nL compound, profiling panel (AID 1170). Particulars: MM1S mitochondrial potential, higher = more signal.
The nature of assay [10]: resazurin metabolic signal in A549 cells – cell-based, resazurin fluorescence, 24 h, PK04 Diversity Set, profiling panel (AID 1171). Particulars: A549 viability, higher = more signal, called active from +8 up or from −8 down. On the technique in general: Alamar Blue is a resazurin reagent that responds to reducing activity.
Also: test concentration not given here.

For `CN(C)CCCCNC(=O)[C@@H]1C[C@@H]2C(=O)N[C@@H](Cc3ccccc3)C(=O)N2[C@@H]1c1cccc(OCCO)c1`, the z-score in [1] was 1.74; in assay [2], 0.296; in assay [3] it was 1.13; in assay [4], -0.729; in [5] it was 0.573; in assay [6], 1.88. Also, the z-score was 0.76 (inactive) in [7], -0.0777 in assay [8], 0.108 in assay [9] and -0.0805 (inactive) in [10].
Turning to `CN(C)CCCNC(=O)[C@@]1(c2ccc([N+](=O)[O-])cc2)CC(=O)N(CC23CC4CC(CC(C4)C2)C3)[C@@H]1c1ccc(CO)cc1I`, the z-score in [1] was -4.27; in assay [2] it was -0.0899; in assay [3] it was -5.25; in [4] it was -3.97; in assay [5], -4.15; in assay [6], -2.77. Also, the z-score in assay [7] was 1.94 (inactive); in assay [8] it was -0.913; in assay [9], -2.37; in assay [10] it was -7.13 (inactive).
For `COC(=O)[C@@]1(Cc2ccccc2)[C@H]2c3cc(C(=O)N(C)C)n(Cc4c(CO)[nH]cc(C)c4=O)c3C[C@H]2CN1C(=O)c1ccccc1`, the z-score in assay [1] was -0.218; in [2] it was -0.284; in assay [3], 1.2; in assay [4], -0.979; in assay [5] it was -0.247; in [6] it was 1.34. The z-score in [7] is -0.235 (inactive); in assay [8] it was 0.445; in [9], -0.491; in [10], -0.25 (inactive).
As for `C=CCC(OC(C)=O)[C@@H]1[C@@H](N(Cc2ccc(-c3cccc(C(F)(F)F)c3)o2)C(=O)c2ccc(-c3ccccc3)cc2)c2cc(OCCCO)ccc2N1C(=O)c1ccc2ccccc2n1` (stereo not given in full), the z-score in assay [1] is -0.157; in assay [2] it was 0.585; in assay [3], -0.474; in assay [4], 0.0887; in assay [5], 0.458; in assay [6], 2.07. The z-score in [7] was -0.572 (inactive); in [8], 0.378; in assay [9], -0.0621; in assay [10], 0.264 (inactive).
For the compound `Cc1ccc(S[C@]2(C(=O)O)CC(=O)N(Cc3ccccc3Cl)[C@@H]2c2ccc(CO)cc2I)cc1`, the z-score was -0.794 in assay [1]; -0.551 in assay [2]; -0.828 in [3]; -2.94 in [4]; -2.92 in assay [5]; -0.508 in assay [6]. The z-score in [7] is -1.14 (inactive); in [8] it was -0.615; in [9], -0.589; in assay [10], 0.459 (inactive).
`O=C(NCC(F)(F)F)[C@@H]1c2ccccc2C(=O)N(Cc2cc(F)cc(C(F)(F)F)c2)[C@H]1c1ccc(CO)cc1`: the z-score in assay [1] is 0.792; in [2] it was 0.929; in assay [3], -0.158; in [4] it was 0.227; in [5] it was -0.202; in assay [6], 1.23. Moreover, the z-score in assay [7] is 0.00233 (inactive); in assay [8] it was -0.656; in assay [9], -0.389; in [10], 0.44 (inactive).
As to `O=C1C2C=CC(C(O)c3ccc(F)cc3)N(n3cnnc3)C2C(=O)N1Cc1ccccc1` (stereo not given), the z-score in assay [1] is -0.184; in [2], 0.799; in [3], -1; in [4], -0.0875; in assay [5], -1.08; in [6], -0.518. Further, the z-score in assay [7] is -0.633 (inactive); in assay [8], -0.0973; in [9], 0.0911; in assay [10], -1.29 (inactive).
In the case of `C=CCN1C(=O)[C@@]2(CCS(=O)(=O)c3ccccc3)N=C(c3ccc(OCCCO)cc3)O[C@H]2c2ccccc21`, the z-score in [1] was 0.0843; in assay [2], 0.473; in assay [3], 0.684; in assay [4], -0.786; in assay [5] it was -2.05; in assay [6] it was -0.692. Further, the z-score in assay [7] is 1.79 (inactive); in [8], -0.995; in assay [9] it was 0.0237; in assay [10], -0.812 (inactive).
In the case of `COCCOC(=O)N1C(=O)[C@@]2(c3cc(C#Cc4ccc(OC)cc4)ccc31)[C@H](C(=O)Nc1nc3ccccc3s1)[C@H]1C(=O)O[C@H](c3ccccc3)[C@H](c3ccccc3)N1[C@@H]2c1ccc(OCCO)cc1`, the z-score is -0.205 in [1]; -0.106 in assay [2]; -1.07 in [3]; -1.59 in assay [4]; -0.482 in [5]; -3.17 in [6]. The z-score was 2.92 (inactive) in assay [7], -0.604 in [8], -1.44 in assay [9] and -0.0799 (inactive) in [10].
Turning to `COCCCNC(=O)[C@@]1(Cc2ccccc2N=[N+]=[N-])COC(c2ccc(OCCCO)cc2)=N1`, the z-score in [1] was 0.552; in assay [2] it was -0.707; in assay [3], 0.815; in [4] it was -0.919; in [5], -0.0778; in assay [6] it was 0.796. The z-score in assay [7] was 0.156 (inactive); in assay [8], -0.408; in [9], -1.21; in assay [10], 0.992 (inactive).
As to `O=C1OCCC/C=C\[C@H]2OC34C=CCN(CCN5CCOCC5)C(=O)[C@H]3N(CCCCCCO)C(=O)[C@@H]4C12` (stereo not given in full), the z-score in assay [1] was 0.26; in [2], 1.3; in [3], 1.18; in assay [4], 1.54; in assay [5], 0.279; in assay [6] it was 0.538. The z-score is 0.587 (inactive) in assay [7], 0.0622 in [8], -0.955 in [9] and -0.168 (inactive) in assay [10].
With `O=C1OCC=C[C@H]2OC34C=CCN(c5ccc(Cl)cc5)C(=O)[C@H]3N(CCO)C(=O)[C@@H]4[C@@H]12` (stereo not given in full), the z-score in assay [1] is 0.667; in [2], 0.0916; in assay [3] it was 0.781; in assay [4] it was 0.0654; in assay [5], 0.714; in assay [6], -0.365. Also, the z-score in assay [7] was -0.803 (inactive); in [8], 0.0649; in assay [9], 0.596; in assay [10] it was -0.27 (inactive).
With `COc1ccc(CN(C2=CC[C@@]3(C(N)=O)C(=O)C(Cl)=C(Cl)C(=O)[C@@]3(C#N)C2)S(=O)(=O)c2ccc(Br)cc2)cc1`, the z-score was 0.236 in assay [1]; 0.167 in assay [2]; 0.0144 in [3]; -3.34 in assay [4]; -1.66 in [5]; -2.16 in [6]. Further, the z-score is -0.689 (inactive) in assay [7], -0.885 in [8], -2.06 in assay [9] and -1.12 (inactive) in [10].
`COC(=O)[C@@]1(Cc2ccccc2)[C@H]2c3cc(C(=O)N(C)C)n(CCN4CNCC4=O)c3C[C@H]2CN1C(=O)c1ccccc1`: the z-score in assay [1] was 0.134; in assay [2], -0.391; in [3], 0.0701; in assay [4] it was 0.0517; in assay [5], -0.002; in assay [6] it was 0.196. The z-score in assay [7] is -0.179 (inactive); in assay [8], -0.874; in [9], 1.46; in assay [10], 0.293 (inactive).
As to `COCCOC(=O)N1C(=O)[C@@]2(c3cc(C#CC4=CCCCC4)ccc31)[C@H](c1ccccc1OCCO)N1[C@H](c3ccccc3)[C@H](c3ccccc3)OC(=O)[C@H]1[C@@H]2C(=O)N1CCCCCCC1`, the z-score in assay [1] is -2.1; in assay [2], 0.443; in assay [3] it was -0.599; in assay [4], -2.38; in assay [5], -2.38; in [6] it was 0.737. In addition, the z-score in [7] was 0.262 (inactive); in [8], -0.934; in assay [9], -1.31; in assay [10], 0.0309 (inactive).
